Numbering of substitutions follows the chain as printed.

For twelve sequences, binding signal results are on record in publication PMC5700166.

Holding throughout (assay): protein-binding microarray (PBM); PBM: ~300 nM protein, 6 mM HEPES pH 7.8, 80 mM KCl, 0.5 mM EDTA, 0.5 mM EGTA, 6% glycerol, 35 ng/ul poly-dIdC, 1% milk, 1 h, room temperature; Ap Aiptasia and Nv Nematostella (sea anemones) / Co Capsaspora / Aq Amphimedon (sponge) / Dm Drosophila / Hu human; RHD is the Rel homology domain; high values mean tight binding
Holding throughout (conditions): dsDNA, one strand shown

One assay addresses T1, GST-Ap-NF-kB RHD (Exaiptasia pallida (Aiptasia), UniProt A0A913YAJ5 2-422).
T1 sequence: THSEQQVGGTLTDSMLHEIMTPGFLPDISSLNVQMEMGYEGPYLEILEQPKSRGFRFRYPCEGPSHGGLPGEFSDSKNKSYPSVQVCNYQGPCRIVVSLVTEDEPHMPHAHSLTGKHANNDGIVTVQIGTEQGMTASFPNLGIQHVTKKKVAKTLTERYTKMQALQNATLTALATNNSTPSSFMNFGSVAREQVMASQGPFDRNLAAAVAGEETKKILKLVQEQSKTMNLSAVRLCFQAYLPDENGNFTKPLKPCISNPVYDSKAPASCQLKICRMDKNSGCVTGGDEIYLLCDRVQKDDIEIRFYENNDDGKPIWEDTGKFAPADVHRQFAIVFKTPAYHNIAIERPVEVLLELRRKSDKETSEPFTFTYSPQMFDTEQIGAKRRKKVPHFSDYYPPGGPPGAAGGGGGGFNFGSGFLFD

In assay [1] the target is T2, GST-Nv-NF-kB (Cys allele) (Nematostella vectensis, UniProt E5G601 2-411).
T2 sequence: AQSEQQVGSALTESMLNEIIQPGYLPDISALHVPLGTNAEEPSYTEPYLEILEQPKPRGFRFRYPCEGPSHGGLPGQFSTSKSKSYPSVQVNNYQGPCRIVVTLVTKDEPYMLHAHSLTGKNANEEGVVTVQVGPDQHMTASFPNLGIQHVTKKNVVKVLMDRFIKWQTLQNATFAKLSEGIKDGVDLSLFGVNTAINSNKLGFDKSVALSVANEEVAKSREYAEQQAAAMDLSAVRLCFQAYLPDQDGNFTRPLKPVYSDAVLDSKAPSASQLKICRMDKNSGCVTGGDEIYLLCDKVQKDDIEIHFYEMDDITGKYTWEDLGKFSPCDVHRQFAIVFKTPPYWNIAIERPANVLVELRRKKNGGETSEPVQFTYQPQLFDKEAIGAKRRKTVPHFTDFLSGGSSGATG

Assay [2] has as its target T3, GST-Nv-NF-kB (Ser allele) (Nematostella vectensis, UniProt A7UNT2 2-411).
T3 sequence: T2 sequence with Q21R, C66S, S207N, E215Q, V217A, E225K, A268E, D399E

In the next assay the target is T4, GST-Co-NF-kB (Capsaspora owczarzaki, UniProt F1ARL5 200-546).
T4 sequence: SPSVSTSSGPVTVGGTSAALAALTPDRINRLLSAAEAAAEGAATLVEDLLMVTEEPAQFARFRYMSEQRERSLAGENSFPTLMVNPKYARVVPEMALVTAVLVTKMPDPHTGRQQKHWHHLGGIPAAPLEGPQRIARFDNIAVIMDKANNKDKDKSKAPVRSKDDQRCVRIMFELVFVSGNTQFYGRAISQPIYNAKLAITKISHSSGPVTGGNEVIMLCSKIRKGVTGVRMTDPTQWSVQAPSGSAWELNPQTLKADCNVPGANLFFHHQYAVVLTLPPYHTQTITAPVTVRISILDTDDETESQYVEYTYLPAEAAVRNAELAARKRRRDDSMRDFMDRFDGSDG

A further assay addresses T5, GST-Dm-Relish (Drosophila melanogaster, UniProt Q94527 99-473).
T5 sequence: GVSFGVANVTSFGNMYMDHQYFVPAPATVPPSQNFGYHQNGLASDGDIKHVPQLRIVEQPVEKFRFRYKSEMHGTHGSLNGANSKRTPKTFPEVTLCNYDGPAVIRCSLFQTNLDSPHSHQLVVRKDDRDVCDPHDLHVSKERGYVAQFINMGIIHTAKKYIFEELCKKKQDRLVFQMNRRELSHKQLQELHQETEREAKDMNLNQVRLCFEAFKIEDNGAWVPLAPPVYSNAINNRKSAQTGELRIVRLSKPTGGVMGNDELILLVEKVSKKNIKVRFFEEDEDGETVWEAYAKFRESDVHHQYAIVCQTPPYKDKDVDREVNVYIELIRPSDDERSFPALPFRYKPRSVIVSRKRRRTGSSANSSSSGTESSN

For another assay, the target named is T6, GST-Aq-NF-kB (Amphimedon queenslandica, UniProt A9Y5G7 2-389).
T6 sequence: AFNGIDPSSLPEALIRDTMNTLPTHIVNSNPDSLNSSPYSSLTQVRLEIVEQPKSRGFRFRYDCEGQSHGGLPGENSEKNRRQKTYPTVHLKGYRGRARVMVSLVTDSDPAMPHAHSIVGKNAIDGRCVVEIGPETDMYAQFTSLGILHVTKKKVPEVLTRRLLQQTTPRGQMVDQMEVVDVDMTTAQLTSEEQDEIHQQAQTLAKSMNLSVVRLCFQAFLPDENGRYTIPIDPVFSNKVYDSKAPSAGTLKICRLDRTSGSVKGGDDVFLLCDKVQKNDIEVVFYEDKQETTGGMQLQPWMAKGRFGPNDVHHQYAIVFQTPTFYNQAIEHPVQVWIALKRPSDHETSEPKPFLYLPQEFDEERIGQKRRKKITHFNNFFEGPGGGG

For the next assay, the target named is GST-Hu-p50 (Homo sapiens, UniProt P19838 7-356).
Sequence of GST-Hu-p50 (P19838 7-356): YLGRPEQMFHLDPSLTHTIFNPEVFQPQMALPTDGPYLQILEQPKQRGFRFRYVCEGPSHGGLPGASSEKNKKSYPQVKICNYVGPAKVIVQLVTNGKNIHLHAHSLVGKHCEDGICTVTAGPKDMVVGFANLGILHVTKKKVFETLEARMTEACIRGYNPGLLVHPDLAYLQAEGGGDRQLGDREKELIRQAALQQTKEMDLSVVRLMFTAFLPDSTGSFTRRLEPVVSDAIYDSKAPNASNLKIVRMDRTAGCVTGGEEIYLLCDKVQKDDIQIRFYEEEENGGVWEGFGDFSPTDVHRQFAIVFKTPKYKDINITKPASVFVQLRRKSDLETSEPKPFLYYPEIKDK

Consider “CCGATTAACATCAGGGGGACTACTGATGTTAATCGGGTCTTGATTCGCTTGACGCTGCTG”, for which the binding signal in the assay with GST-Ap-NF-kB RHD is 6.49 z-score; in assay [1], 4.44 z-score; in assay [2], 4.46 z-score; in the assay with GST-Co-NF-kB, 4.53 z-score; in the assay with GST-Dm-Relish, 6.39 z-score; in the assay with GST-Aq-NF-kB it was 5.25 z-score. The sequence also gave a binding signal with GST-Hu-p50 of 4.55 z-score.
Regarding “CCGATTAACATCAGGAAGTCCCCTGATGTTAATCGGGTCTTGATTCGCTTGACGCTGCTG”, the binding signal with GST-Ap-NF-kB RHD turned out to be 8.63 z-score; in assay [1], 8.97 z-score; in assay [2] it was 6.92 z-score; with GST-Co-NF-kB it was 2.68 z-score; with GST-Dm-Relish it was 8.96 z-score; with GST-Aq-NF-kB, 8.77 z-score. The binding signal in the assay with GST-Hu-p50 worked out at 6.94 z-score.
In the case of “CCGATTAACATCAGGGGGATAACTGATGTTAATCGGGTCTTGATTCGCTTGACGCTGCTG”, the binding signal is 6.6 z-score with GST-Ap-NF-kB RHD; 4.96 z-score in assay [1]; 5.96 z-score in assay [2]; 6.99 z-score with GST-Co-NF-kB; 7.19 z-score with GST-Dm-Relish; 5.34 z-score with GST-Aq-NF-kB. In addition, the binding signal in the assay with GST-Hu-p50 worked out at 5.17 z-score.
On to “CCGATTAACATCAGTTTTCCCCATGATGTTAATCGGGTCTTGATTCGCTTGACGCTGCTG”, for which the binding signal with GST-Ap-NF-kB RHD is 6.49 z-score; in assay [1] it was 7.03 z-score; in assay [2] it was 9.09 z-score; in the assay with GST-Co-NF-kB, 9.45 z-score; in the assay with GST-Dm-Relish, 3.42 z-score; in the assay with GST-Aq-NF-kB, 4.82 z-score. In the assay with GST-Hu-p50, this sequence had a binding signal of 5.76 z-score.
Regarding “CCGATTAACATCACTAAATCCCCTGATGTTAATCGGGTCTTGATTCGCTTGACGCTGCTG”, the binding signal with GST-Ap-NF-kB RHD is 6.91 z-score; in assay [1] it was 7.06 z-score; in assay [2], 9.63 z-score; in the assay with GST-Co-NF-kB, 3.45 z-score; with GST-Dm-Relish, 6.49 z-score; with GST-Aq-NF-kB, 5.34 z-score. The sequence also had a binding signal with GST-Hu-p50 of 6.6 z-score.
Consider “CCGATTAACATCAAACACCCCCTTGATGTTAATCGGGTCTTGATTCGCTTGACGCTGCTG”, for which the binding signal is 4.95 z-score with GST-Ap-NF-kB RHD; 5.25 z-score in assay [1]; 5.61 z-score in assay [2]; 3.04 z-score with GST-Co-NF-kB; 5.63 z-score with GST-Dm-Relish; 6.03 z-score with GST-Aq-NF-kB. This sequence also yielded a binding signal in the assay with GST-Hu-p50 of 5.5 z-score.
As to “CCGATTAACATCAGATATTCCCCTGATGTTAATCGGGTCTTGATTCGCTTGACGCTGCTG”, the binding signal came to 7.71 z-score in the assay with GST-Ap-NF-kB RHD; 9.63 z-score in assay [1]; 8.71 z-score in assay [2]; 8.17 z-score with GST-Co-NF-kB; 5.36 z-score with GST-Dm-Relish; 7.31 z-score with GST-Aq-NF-kB. In the assay with GST-Hu-p50, this sequence displayed a binding signal of 5.94 z-score.
With “CCGATTAACATCAGGGGAAACTATGATGTTAATCGGGTCTTGATTCGCTTGACGCTGCTG”, the binding signal with GST-Ap-NF-kB RHD is 6.82 z-score; in assay [1], 7.81 z-score; in assay [2] it was 10.9 z-score; with GST-Co-NF-kB, 9.61 z-score; with GST-Dm-Relish, 3.46 z-score; in the assay with GST-Aq-NF-kB it was 5.53 z-score. Besides, in the assay with GST-Hu-p50, the binding signal was determined as 6.14 z-score.
Take “CCGATTAACATCAGGGTTCCCCATGATGTTAATCGGGTCTTGATTCGCTTGACGCTGCTG”: the binding signal turned out to be 6.72 z-score with GST-Ap-NF-kB RHD; 5.05 z-score in assay [1]; 5.17 z-score in assay [2]; 5.37 z-score with GST-Co-NF-kB; 7.85 z-score with GST-Dm-Relish; 4.21 z-score with GST-Aq-NF-kB. The binding signal in the assay with GST-Hu-p50 was found to be 3.83 z-score.
Regarding “CCGATTAACATCACCAAATCCCCTGATGTTAATCGGGTCTTGATTCGCTTGACGCTGCTG”, the binding signal stood at 6.97 z-score with GST-Ap-NF-kB RHD; 6.55 z-score in assay [1]; 9.44 z-score in assay [2]; 3.02 z-score with GST-Co-NF-kB; 4.48 z-score with GST-Dm-Relish; 4.54 z-score with GST-Aq-NF-kB. Besides, the binding signal in the assay with GST-Hu-p50 was found to be 6.6 z-score.
Turning to “CCGATTAACATCACCTTTCCCCCTGATGTTAATCGGGTCTTGATTCGCTTGACGCTGCTG”, the binding signal with GST-Ap-NF-kB RHD was 6.53 z-score; in assay [1] it was 6.31 z-score; in assay [2] it was 7.29 z-score; in the assay with GST-Co-NF-kB it was 9.42 z-score; with GST-Dm-Relish it was 2.89 z-score; with GST-Aq-NF-kB it was 4.77 z-score. In the assay with GST-Hu-p50, this sequence showed a binding signal of 5.65 z-score.
Turning to “CCGATTAACATCAGGAAGCCCCCTGATGTTAATCGGGTCTTGATTCGCTTGACGCTGCTG”, the binding signal stood at 6.62 z-score in the assay with GST-Ap-NF-kB RHD; 5.72 z-score in assay [1]; 3.93 z-score in assay [2]; 1.49 z-score with GST-Co-NF-kB; 7.8 z-score in the assay with GST-Dm-Relish; 7.03 z-score with GST-Aq-NF-kB. The sequence further came in with a binding signal with GST-Hu-p50 of 5.74 z-score.
